In PubChem BioAssay (Tox21):
Inconclusive results are not listed. Active and inactive are the calls of the source. Unless noted, calls come from the whole dose curve; as a rule, active = well fitted curve in the direction sought with a large enough effect in the repeat runs; inconclusive = weak or mixed curves; inactive = flat fitted curve, though single readings scatter. Positions of bridges follow the written chain, without caps; N, C: chain ends. Non-standard residues stand in square brackets, D forms with d. Residues, ends and D or L forms follow the SMILES beside them. hArg = N=C(N)NCCCC[C@H](N)C(=O)O; Mpa = O=C(O)CCS

Columns and labels:
[1] = qHTS assay to test for compound auto fluorescence at 535 nm (green) in HEK293 cells (AID 720680)
[2] = qHTS assay to test for compound auto fluorescence at 460 nm (blue) in HEK293 cell free culture (AID 720681)
Summary of the method: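 Compounds were added to cell-free DMEM with 10% FBS and fluorescence read directly. The blue channel used 405 nm excitation and 460 nm emission, with triamterene as the reference fluorophore.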

[3] = qHTS assay to test for compound auto fluorescence at 535 nm (green) in HEK293 cell free culture (AID 720682)
Summary of the method: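 Compounds were pin-transferred into cell-free DMEM with 10% FBS, and green fluorescence was read at excitation 485 nm and emission 535 nm. Intensities were expressed as fluorescein-equivalent values.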

[4] = qHTS assay to test for compound auto fluorescence at 590 nm (red) in HEK293 cell free culture (AID 720683)
Summary of the method: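 Cell-free wells of DMEM with 10% FBS received compound, and intrinsic fluorescence was read at excitation/emission 540/590 nm. Values expressed as equivalence to Rose Bengal sodium.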

[5] = qHTS assay to test for compound auto fluorescence at 590 nm (red) in HepG2 cell free culture (AID 720684)
Summary of the method: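 Rose Bengal sodium served as the reference for red signal. Test compounds were dispensed into serum-containing MEM (10% FBS) without cells, and plates were read at 540/590 nm.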

[6] = qHTS assay to test for compound auto fluorescence at 460 nm (blue) in HepG2 cell free culture (AID 720685)
Summary of the method: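 Cell-free plates of MEM plus 10% FBS received 23 nL compound or DMSO vehicle; blue-channel (405/460 nm) intensity scored against triamterene as reference fluorophore.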

[7] = qHTS assay to test for compound auto fluorescence at 535 nm (green) in HepG2 cell free culture (AID 720686)
[8] = qHTS assay to test for compound auto fluorescence at 460 nm (blue) in HepG2 cells (AID 720687)
Summary of the method: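 HepG2 cells in MEM with 10% FBS, attached overnight at 37 C, were exposed to compound or DMSO for 1 hr at 37 C, 5% CO2. Blue fluorescence was read at 405/460 nm, with triamterene as reference fluorophore.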

[9] = molecular target: Glucocorticoid receptor (Homo sapiens) (UniProt P04150); assay: qHTS assay to identify small molecule agonists of the glucocorticoid receptor (GR) signaling pathway (AID 720691; active = well fitted activation curve with a large enough effect in the signal ratio in the repeat runs, not every such curve was filed as active; the % refers to the signal ratio)
Summary of the method: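 Cells: GR-bla HeLa, endogenous GR with stably integrated GRE-beta-lactamase reporter. Treatment 18 h, 37 C, compounds delivered in DMSO. Detection via LiveBLAzer B/G FRET substrate, 2 h RT, fluorescence intensity.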

[10] = molecular target: Glucocorticoid receptor (Homo sapiens) (UniProt P04150); assay: qHTS assay to identify small molecule antagonists of the glucocorticoid receptor (GR) signaling pathway (AID 720692; active = well fitted inhibition curve with a large enough effect in the signal ratio in the repeat runs, not every such curve was filed as active; the % refers to the signal ratio)
Summary of the method: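 Quantitative HTS in antagonist format: HeLa cells expressing endogenous GR and a stably integrated GRE-bla reporter, stimulated with 5 nM dexamethasone (final) alongside test compounds for 18 h.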
% is set by controls: 0 for no effect and ±100 for the full control effect.

Sequence of Glucocorticoid receptor (Homo sapiens) (P04150 whole entry, looked up): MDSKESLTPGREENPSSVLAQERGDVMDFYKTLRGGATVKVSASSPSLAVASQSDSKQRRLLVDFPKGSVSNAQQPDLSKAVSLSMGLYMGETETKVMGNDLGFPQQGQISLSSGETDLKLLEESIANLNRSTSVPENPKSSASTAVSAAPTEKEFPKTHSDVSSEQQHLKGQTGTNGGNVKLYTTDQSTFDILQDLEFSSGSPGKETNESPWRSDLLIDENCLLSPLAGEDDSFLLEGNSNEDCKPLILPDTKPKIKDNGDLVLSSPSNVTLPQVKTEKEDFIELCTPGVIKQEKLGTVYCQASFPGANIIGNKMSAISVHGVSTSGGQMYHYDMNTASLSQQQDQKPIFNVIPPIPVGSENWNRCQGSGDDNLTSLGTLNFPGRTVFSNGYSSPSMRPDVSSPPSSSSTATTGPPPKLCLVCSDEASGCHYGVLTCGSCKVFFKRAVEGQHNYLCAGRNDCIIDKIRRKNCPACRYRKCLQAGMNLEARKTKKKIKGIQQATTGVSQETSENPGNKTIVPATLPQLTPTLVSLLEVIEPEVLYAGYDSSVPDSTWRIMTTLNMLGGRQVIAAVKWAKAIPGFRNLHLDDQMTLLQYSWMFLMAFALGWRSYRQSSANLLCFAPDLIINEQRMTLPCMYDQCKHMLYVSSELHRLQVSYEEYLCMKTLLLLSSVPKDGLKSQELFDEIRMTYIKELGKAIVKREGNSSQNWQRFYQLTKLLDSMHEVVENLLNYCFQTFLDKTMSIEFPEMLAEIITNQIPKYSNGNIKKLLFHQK

CN(C)CCCCl
inactive: outcome [1] | outcome [2] | outcome [3] | outcome [4] | outcome [5] | outcome [6] | outcome [7] | outcome [8] | Potency [9] | outcome [10]

CC1=C(C(=O)O)N2C(=O)[C@@H](NC(=O)[C@H](N)C3=CCC=CC3)[C@H]2SC1
inactive: outcome [1] | outcome [2] | outcome [3] | outcome [4] | outcome [5] | outcome [6] | outcome [7] | outcome [8] | Potency [9] | outcome [10]

CC(C)COC(=O)c1ccccc1
inactive: outcome [1] | outcome [2] | outcome [3] | outcome [4] | outcome [5] | outcome [6] | outcome [7] | outcome [8] | Potency [9] | outcome [10]

CCCCCCCCCCCCCCC(=O)NC(CO)CCCCCCCCCCCCCC (configuration not stated)
inactive: outcome [1] | outcome [2] | outcome [3] | outcome [4] | outcome [5] | outcome [6] | outcome [7] | outcome [8] | Potency [9] | outcome [10]

CC(S)C(C)S (configuration not stated)
inactive: outcome [1] | outcome [2] | outcome [3] | outcome [4] | outcome [5] | outcome [6] | outcome [7] | outcome [8] | Potency [9] | outcome [10]

C=CC/C=C/C
inactive: outcome [1] | outcome [2] | outcome [3] | outcome [4] | outcome [5] | outcome [6] | outcome [7] | outcome [8] | Potency [9] | outcome [10]

CC1CCc2c(N3CCC(O)CC3)c(F)cc3c(=O)c(C(=O)O)cn1c23 (configuration not stated)
inactive: outcome [1] | outcome [2] | outcome [3] | outcome [4] | outcome [5] | outcome [6] | outcome [7] | outcome [8] | Potency [9] | outcome [10]

CCCCCC/C=C/C(=O)OC
inactive: outcome [1] | outcome [2] | outcome [3] | outcome [4] | outcome [5] | outcome [6] | outcome [7] | outcome [8] | Potency [9] | outcome [10]

CCOCCOCC
inactive: outcome [1] | outcome [2] | outcome [3] | outcome [4] | outcome [5] | outcome [6] | outcome [7] | outcome [8] | Potency [9] | outcome [10]

CC(C)NCC(O)c1ccc2ccccc2c1 (configuration not stated)
inactive: outcome [1] | outcome [2] | outcome [3] | outcome [4] | outcome [5] | outcome [6] | outcome [7] | outcome [8] | Potency [9] | outcome [10]

CCn1cc(C(=O)O)c(=O)c2cnc(N3CCCC3)nc21
inactive: fluorescence, % of fluorescein [1] 0.0361% [at 18.6 µM] | fluorescence, % of fluorescent control [2] 0.169% [at 18.6 µM] | activity change [3] -0.0351% [at 18.6 µM] | fluorescence, % of fluorescent control [4] -0.162% [at 18.6 µM] | fluorescence, % of Rose Bengal [5] 0.682% [at 18.6 µM] | fluorescence, % of fluorescent control [6] 0.141% [at 18.6 µM] | fluorescence, % of fluorescein control [7] -0.0006% [at 18.6 µM] | fluorescence, % of fluorescent control [8] 2.47% [at 18.6 µM] | Potency [9] | outcome [10]

CN(C)CCCO[C@@H]1[C@H]2OC(C)(C)O[C@H]2O[C@@H]1C(O)CO (some centres not stated)
inactive: outcome [1] | outcome [2] | outcome [3] | outcome [4] | outcome [5] | outcome [6] | outcome [7] | outcome [8] | Potency [9] | outcome [10]

CCCCOC(=O)C(C)O (configuration not stated)
inactive: outcome [1] | outcome [2] | outcome [3] | outcome [4] | outcome [5] | outcome [6] | outcome [7] | outcome [8] | Potency [9] | outcome [10]

CC1OCCC1=O (configuration not stated)
inactive: outcome [1] | outcome [2] | outcome [3] | outcome [4] | outcome [5] | outcome [6] | outcome [7] | outcome [8] | Potency [9] | outcome [10]

CC(C)c1ccc(C=O)cc1
inactive: outcome [1] | outcome [2] | outcome [3] | outcome [4] | outcome [5] | outcome [6] | outcome [7] | outcome [8] | Potency [9] | outcome [10]

CC/C=C\CCOC(=O)c1ccccc1O
inactive: outcome [1] | outcome [2] | outcome [3] | outcome [4] | outcome [5] | outcome [6] | outcome [7] | outcome [8] | Potency [9] | outcome [10]

CC(C)CO
inactive: outcome [1] | outcome [2] | outcome [3] | outcome [4] | outcome [5] | outcome [6] | outcome [7] | outcome [8] | Potency [9] | outcome [10]

O=C1OCCO1
inactive: outcome [1] | outcome [2] | outcome [3] | outcome [4] | outcome [6] | outcome [7] | outcome [8] | Potency [9]

CCCCSCCCC
inactive: outcome [1] | outcome [2] | outcome [3] | outcome [4] | outcome [6] | outcome [7] | outcome [8] | Potency [9] | outcome [10]

NC(=O)[C@@H]1CSSCCC(=O)N[C@@H](CCCCN=C(N)N)C(=O)NCC(=O)N[C@@H](CC(=O)O)C(=O)N[C@@H](Cc2c[nH]c3ccccc23)C(=O)N2CCC[C@H]2C(=O)N1 ([Mpa][hArg]GDWPC-NH2; disulfide 1-7)
inactive: outcome [1] | outcome [2] | outcome [3] | outcome [4] | outcome [6] | outcome [7] | outcome [8] | Potency [9] | outcome [10]

CC(C)CCOC(=O)c1ccccc1
inactive: outcome [2] | outcome [3] | outcome [4] | outcome [5] | outcome [6] | outcome [7] | outcome [8]

CSc1cnccn1
inactive: outcome [2] | outcome [3] | outcome [4] | outcome [5] | outcome [6] | outcome [7] | outcome [8]

CCCC(=O)OCCC(C)CCC=C(C)C (configuration not stated)
inactive: outcome [2] | outcome [3] | outcome [4] | outcome [5] | outcome [6] | outcome [7] | outcome [8]

C=CCCCC
inactive: outcome [1] | outcome [2] | outcome [3] | outcome [4] | outcome [6] | outcome [7] | outcome [8] | Potency [9] | outcome [10]

CN(C)CCN(C)CCO
inactive: outcome [1] | outcome [2] | outcome [3] | outcome [4] | outcome [6] | outcome [7] | outcome [8] | Potency [9]

CC(C)Cn1cnc2c1c(=O)n(C)c(=O)n2C
inactive: outcome [1] | outcome [2] | outcome [3] | outcome [4] | outcome [6] | outcome [7] | outcome [8] | Potency [9]
